The list is not random: actives were taken first. Their share in the collection is about 2.9%.
LYPLA2 inh: LYPLA2 (human) inhibition in PME1 counter-screen | inhibition, % at 5.9 µM | recombinant LYPLA2, FP-Rh probe fluorescence polarization | hit rate 0.38% among 320,000 | O95372;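 active means inhibition above the screen-wide mean plus 3 SD, limit set per campaign, cut at about 26% in these data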
PAFAH2 FP inh: inhibitors of human PAFAH2; recombinant PAFAH2, FP-rhodamine activity probe, fluorescence polarization; hit rate 0.99% among 340,000; inhibition, % at 3.39 µM; AID 492956; Q99487;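 active means inhibition above the mean over all tested compounds plus 3 SD, cut at about 30% in these data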;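 further: inhibitors block probe labeling of enzyme so polarization drops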
LYPLA1 counter: counter-screen for PME1 inhibitors: inhibitors of human LYPLA1; O75608; recombinant LYPLA1, FP-Rh probe fluorescence polarization; inhibition, % at 5.9 µM; hit rate 0.16% among 320,000;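 active means inhibition above the mean of all tested compounds plus 3 SD, set per campaign, cut at about 14% in these data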;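 further: inhibitors block serine hydrolase probe labeling of LYPLA1 so polarization falls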
PAFAH1B2 inh: PAFAH1B2 (human) inhibition; hit rate 1.2% among 340,000; recombinant PAFAH1B2, FP-rhodamine activity probe, fluorescence polarization; inhibition, % at 3.39 µM;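 active means inhibition above the mean of all tested compounds plus 3 SD, cut at about 24% in these data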
pPAFAH FP inh: pPAFAH (human) enzyme inhibition; Q13093; recombinant pPAFAH, FP-rhodamine probe fluorescence polarization; inhibition, % at 3.39 µM; hit rate 1.5% among 330,000; AID 463082;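 active means inhibition above the mean inhibition across the screen plus 3 SD, cut at about 25% in these data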;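 further: inhibitors block binding of the rhodamine activity-based probe so polarization drops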
PAFAH1B3 inh: PAFAH1B3 (human) inhibition | inhibition, % at 3.39 µM | Q15102 | hit rate 0.28% among 340,000 | recombinant PAFAH1B3, FP-rhodamine probe, fluorescence polarization;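 active means inhibition above the screen-wide average of all tested compounds plus 3 SD, cut at about 25% in these data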
Target sequence (Q15102 whole entry, looked up): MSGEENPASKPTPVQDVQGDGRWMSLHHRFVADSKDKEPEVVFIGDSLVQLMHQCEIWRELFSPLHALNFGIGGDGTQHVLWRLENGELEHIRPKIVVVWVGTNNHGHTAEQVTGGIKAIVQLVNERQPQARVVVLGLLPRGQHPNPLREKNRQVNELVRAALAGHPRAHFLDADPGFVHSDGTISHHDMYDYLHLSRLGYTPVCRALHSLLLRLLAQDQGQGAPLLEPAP
Hits are given with their value; – = inactive; · = no result given.

SMILES	LYPLA2 inh	PAFAH2 FP inh	LYPLA1 counter	PAFAH1B2 inh	pPAFAH FP inh	PAFAH1B3 inh
N#C/C(=C(/O)COC(=O)c1ccc(C#N)cc1)c1nc2ccccc2s1	–	–	–	–	25.4	–
CCn1c(SCC(=O)Nc2cc(C)on2)nnc1-c1ccco1	–	–	–	–	–	–
c1ccc(-c2nc3ccccc3c3nncn23)cc1	–	–	–	–	–	–
COc1ccc(S(=O)(=O)Nc2ccc(-n3cccc3)cc2)cc1	–	–	–	–	28.1	–
Cn1c(SCc2ccc(Br)cc2)nnc1-c1cccs1	–	–	–	24	–	–
CN=c1sc(C(=O)Nc2ccccc2)c(C)n1C	–	–	–	–	–	–
C=CCOC(=O)C(=O)/C=C/c1csc2ccccc12	–	–	–	–	–	–
Cc1oc2c(cc(NS(=O)(=O)c3ccc(C(C)C)cc3)c3ccccc32)c1C(=O)O	–	–	–	–	31.7	–
COc1ccc(-c2sc3ccc(N4CCOCC4)cc3c2C#CC(C)(C)O)cc1	–	–	–	–	–	–
CCn1c(SCC(=O)Nc2oc(-c3ccccc3)c(-c3ccccc3)c2C#N)nnc1-c1ccco1	–	–	–	25.1	–	–
Cc1nc(SCc2ccc(Br)cc2)[nH]c(=O)c1C	–	–	–	74.0	34.3	–
NC(=O)C(c1ccc(F)cc1)c1ccc(C(=O)c2ccccc2)cc1 (stereo unspecified)	–	–	–	–	–	–
CCC(C)N(C)C(=O)c1cc2ccccc2c(-c2ccccc2Cl)n1 (stereo unspecified)	–	–	–	–	–	–
COc1ccc(OC)c(C2C3=C(CC(C)(C)CC3=O)Nc3nnnn32)c1 (stereo unspecified)	–	–	–	–	29	–
CC1CCN(S(=O)(=O)c2ccc(S(=O)(=O)NCC(=O)C(C)(C)C)cc2)CC1	–	–	–	26.4	–	–
CC1CCC2(CC1)NC(=O)N(CC(=O)Nc1sc3c(c1C(N)=O)CCC3)C2=O (stereo unspecified)	–	–	–	–	24.6	–
CC(C)c1ccc(S(=O)(=O)N2CCN(C(C)C(=O)Nc3ccccc3-c3ccccc3)CC2)cc1 (stereo unspecified)	–	–	–	–	–	–
O=C(O)c1[nH]c2ccccc2c1C(c1ccccc1)c1c(C(=O)O)[nH]c2ccccc12	–	–	–	88.5	–	–
COc1ccc(NS(=O)(=O)c2cccc(C(=O)N3CCCCCCC3)c2)cc1	–	–	–	–	33.9	–
O=C(NC1CC1)c1cccc(S(=O)(=O)Nc2ccccc2F)c1	–	–	–	–	–	–
CC1CN(C(=O)COC(=O)c2ccc(Cl)c(N)c2)CC(C)O1 (stereo unspecified)	–	–	–	–	–	–
COc1ccc(CNC(=O)COC(=O)CCC2CCCCC2)cc1	–	–	–	–	30.7	–
O=C(CSc1ccc(F)cc1)NCCSc1ccccc1	–	–	–	28	–	–
CCc1ccccc1NC(=O)c1noc(C(C)C)c1[N+](=O)[O-]	–	–	–	–	–	–
CCCCN(C(=O)c1ccc(N2CCCC2=O)cc1)c1c(N)n(CCCC)c(=O)[nH]c1=O	–	–	–	–	–	–
SMILES	LYPLA2 inh	PAFAH2 FP inh	LYPLA1 counter	PAFAH1B2 inh	pPAFAH FP inh	PAFAH1B3 inh
C[C@H](CO)N1C[C@H](C)[C@@H](CN(C)S(=O)(=O)c2cccs2)Oc2ccc(NC(=O)Nc3ccc4c(c3)OCO4)cc2C1=O	·	–	·	–	–	–
O=C1c2cccc3cccc(c23)C(=O)N1c1nccs1	–	–	–	–	–	–
Cc1ccccc1CS(=O)(=O)Cc1ccc(C(=O)NCc2ccco2)o1	–	–	–	–	24.8	–
CCN(CC(=O)Nc1ccc(NC(C)=O)cc1)Cc1c(O)ccc2cc(Br)ccc12	–	–	–	68	–	–
COc1ccc(NS(=O)(=O)c2ccc(N3C(=O)CCC3=O)cc2)cc1	–	–	–	–	–	–
C=C(C)COc1ccc2c3c(c(=O)oc2c1OCC(=C)C)CCC3	–	67.3	–	–	30.6	–
CCOc1ccc(NS(=O)(=O)c2ccc(C(=O)N3CCC3)cc2)cc1	–	–	–	–	46.1	–
C=CCOC(=O)C(=O)/C=C/c1ccc2c(c1)Cc1ccccc1-2	–	–	–	–	27	–
COc1ccc(OCc2ccc(C(=O)N3CCOCC3)cc2)cc1	–	–	–	–	–	–
